The panel holds about 83,000 compounds, 20% with a hit somewhere; the sample as a whole holds those more often.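 The endpoint reported here, percent growth, reads 100 for growth as untreated, 0 for no net growth and -100 for all cells dead.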
Tests used:
Experiment in all cases: NCI-60 one-dose screen, 48 h (100 = growth as untreated, 0 = no growth, -100 = all killed)
Settings in all cases: 10 µM; active = growth percent below 10; inactive = the rest
[1] = tested on: HCT-15 colon
[2] = tested on: HT29 colon
[3] = tested on: SNB-75 CNS
[4] = tested on: SNB-19 CNS
[5] = tested on: U251 CNS
[6] = tested on: PC-3 prostate
[7] = tested on: SK-MEL-5 melanoma
[8] = tested on: UACC-62 melanoma
[9] = tested on: LOX IMVI melanoma
[10] = tested on: SK-MEL-28 melanoma
[11] = tested on: SK-MEL-2 melanoma
[12] = tested on: SN12C renal
[13] = tested on: UO-31 renal
[14] = tested on: TK-10 renal
[15] = tested on: ACHN renal
[16] = tested on: CAKI-1 renal
[17] = tested on: CCRF-CEM leukemia
[18] = tested on: MOLT-4 leukemia
[19] = tested on: A498 renal
[20] = tested on: EKVX NSCLC

Measured: growth

O=[N+]([O-])c1cc2ncccc2c2ncccc12
inactive: [1] 71.9% | [2] 102% | [3] 88.2% | [4] 96% | [5] 102% | [6] 77.8% | [7] 72.1% | [8] 76.4% | [9] 45.5% | [10] 92% | [11] 84.9% | [12] 87.2% | [13] 52.1% | [14] 106% | [15] 65.3% | [16] 84.2% | [17] 74.9% | [18] 61.4%

COc1ccc(/C=C2\SC(=S)N(CCCN3CCOCC3)C2=O)c(OC)c1
inactive: [1] 91.9% | [2] 96.2% | [3] 99.4% | [4] 99.8% | [5] 97.3% | [6] 93.2% | [7] 90% | [8] 90.8% | [9] 97.8% | [10] 106% | [11] 99% | [12] 93.8% | [13] 86.8% | [15] 98% | [16] 94.4% | [19] 102% | [17] 75.7% | [18] 94.4%

Cn1cnc([N+](=O)[O-])c1/C=C1\Oc2ccc(Cl)cc2C1=O
inactive: [1] 78.4% | [2] 78.4% | [3] 83.6% | [4] 107% | [5] 97.2% | [6] 79.3% | [7] 91.8% | [8] 91.1% | [9] 73% | [10] 105% | [11] 82.2% | [12] 98.9% | [13] 48.3% | [15] 79.4% | [16] 78.1% | [19] 98.4% | [17] 33.7% | [18] 49.3%

CCN1CCN(c2ccc(Nc3ncnc4c3nnn4CCc3cc(OC)cc(OC)c3)cc2)CC1
inactive: [1] 63.6% | [2] 57.9% | [3] 79.8% | [4] 94% | [5] 77.4% | [6] 82.2% | [8] 93.9% | [9] 88.1% | [10] 101% | [11] 110% | [12] 93.7% | [13] 81.3% | [14] 114% | [15] 106% | [16] 102% | [19] 65.6% | [17] 86.4% | [18] 88.9%

O=c1cc(CSc2nnc(-c3ccccc3)n2-c2ccc(F)cc2)c2ccc3ccccc3c2o1
inactive: [1] 98.2% | [2] 96.4% | [3] 92.9% | [4] 99.1% | [5] 98.8% | [6] 79% | [8] 83.2% | [9] 90.3% | [10] 104% | [11] 79.7% | [20] 95.3% | [13] 65.6% | [14] 104% | [15] 99% | [16] 88.6% | [19] 118% | [17] 108% | [18] 82.7%

CCc1c(C(=O)NCc2c(O)ccc3cccc(O)c23)[nH]c(C)c1C(C)=O
inactive: [1] 14% | [2] 58.2% | [3] 56.6% | [4] 53% | [5] 33.4% | [6] 27.4% | [8] 15.4% | [9] 16.2% | [10] 37.5% | [11] 32.7% | [20] 27.6% | [13] 12.5% | [14] 46.8% | [15] 11.6% | [16] 34.2% | [19] 49.3% | [17] 16.6% | [18] 19.6%

COc1ccc(-c2nnc(COc3ccc(NC(=O)Nc4ccccc4)cc3F)o2)cc1
inactive: [1] 88.2% | [2] 100% | [3] 68.2% | [4] 86.8% | [5] 85% | [6] 65.5% | [8] 78% | [9] 89.6% | [10] 98.6% | [11] 79.4% | [12] 91.1% | [13] 68.9% | [14] 101% | [15] 77.6% | [16] 83.6% | [19] 64% | [17] 61.2%

C[C@@H]1N=C(c2ccc(Br)cc2)Nc2nc3ccccn3c2C1=O
inactive: [1] 30.7% | [2] 17.5% | [3] 50.2% | [4] 82.6% | [5] 54% | [6] 63.2% | [7] 31.9% | [8] 49.2% | [9] 52.4% | [10] 66.2% | [11] 47.4% | [12] 91.8% | [13] 62% | [15] 69.2% | [16] 44.1% | [19] 69.9% | [17] 79.4% | [18] 57.5%

Cc1cnc(C=O)c2cccc([N+](=O)[O-])c12
inactive: [1] 70.7% | [2] 79.1% | [3] 69.6% | [4] 99.2% | [5] 91.9% | [6] 79.9% | [7] 95.5% | [8] 103% | [9] 72.1% | [10] 111% | [11] 102% | [12] 86.8% | [13] 43.5% | [15] 85.8% | [16] 86.3% | [19] 106% | [17] 11.5% | [18] 61%

— PubChem BioAssay (NCI)
